# Legend:
# Assay in all cases: PBM binding z-score (relative to random genomic background probes); higher = stronger binding; sequences stand for … in GC…GCGATTGACAGCGTAGAATGAAGG
# [1] = test system: FXR:RXRa (NR concentration 270 nM, RXRa partner concentration 90 nM)
# Procedure, shortened: (§1)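 Random background probes are the reference for binding z-scores. These scores derive from regression-normalized fluorescence on custom Agilent 4×180K protein-binding microarrays incubated 1 h with ligand-free nuclear receptor dimers. Binding was detected with antibodies against each partner (one per run).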
# [2] = test system: LXRa:RXRa (NR concentration 270 nM, RXRa partner concentration 90 nM)
# Procedure, shortened: as §1
# [3] = test system: LXRa homodimer (NR concentration 270 nM)
# Procedure, shortened: as §1
# [4] = test system: LXRb:RXRa (NR concentration 270 nM, RXRa partner concentration 90 nM)
# Procedure, shortened: as §1
# [5] = test system: LXRb homodimer (NR concentration 270 nM)
# Procedure, shortened: as §1
# [6] = test system: PPARa:RXRa (NR concentration 270 nM, RXRa partner concentration 90 nM)
# Procedure, shortened: as §1
# [7] = test system: PPARg:RXRa (NR concentration 180 nM, RXRa partner concentration 90 nM)
# Procedure, shortened: as §1
# [8] = test system: PPARg:RXRa 270nM:90nM, anti-RXR (NR concentration 270 nM, RXRa partner concentration 90 nM)
# Procedure, shortened: as §1
# [9] = test system: PPARg:RXRa 30nM:10nM, anti-RXR (NR concentration 30 nM, RXRa partner concentration 10 nM)
# Procedure, shortened: as §1
# [10] = test system: PPARg:RXRa 90nM:30nM, anti-RXR (NR concentration 90 nM, RXRa partner concentration 30 nM)
# Procedure, shortened: as §1
Sequence,PBM binding z-score [1],PBM binding z-score [2],PBM binding z-score [3],PBM binding z-score [4],PBM binding z-score [5],PBM binding z-score [6],PBM binding z-score [7],PBM binding z-score [8],PBM binding z-score [9],PBM binding z-score [10]
TCGAGTAGGTTACCAAGGGGGCATTCAGCTTTCT,1.44,4.34,0.768,4.55,6.02,2.95,1.48,3.04,2.18,2.74
TCATATAGGTAACCAGGTGAAAGTCCGTAAGTTA,0.67,0.846,0.139,1.04,0.073,2.95,4.7,4.35,4.08,4.4
CCTTACGGGTCAAGATTATAGCACGGGTGGTACG,4.99,3.15,0.00162,2.76,0.37,4.61,3.55,3.6,1.65,2.56
CGTCCAAGGACATAGGAGGTCAGTGAAGACAGAT,1.5,1.47,1.23,1.26,-0.58,2.02,0.76,0.564,0.000734,0.268
CAAACCAGGTCACCGGAAGGTCAAAGTCCGCATG,7.26,6.79,5.52,6.01,1.71,6.08,7.88,6.92,4.07,6.45
TGTCCAAGTTCAAAGGTAACGTAAGTATCCACAC,4.56,4.49,1.09,3.06,0.689,4.29,4,4.65,2.1,4.16
TCATATAAGTAAAGGTGAAAGTCGAACGATATGA,1,1.25,-0.151,1.26,-0.205,2.77,1.98,2.93,3.99,3.46
ATCTCTAGGTAACCAAGTTCAGTGACTGCCGAAC,0.544,1.09,1.07,0.872,0.838,1.24,0.732,1.15,0.402,0.958
TCAGACAGGTGACGGTAACTCAGGTACGCAGTCG,-0.0449,0.58,-0.354,0.0924,-0.599,0.857,0.69,1.72,3.16,2.51
ATATGTAGGTTAGCTGGGGTCATACAGACTAGGC,5.27,5.79,2.45,4.74,0.852,5.2,6,5.38,2.74,4.94
TCTTGTAGATCAAAGGTTAACAAAGCCGAAGCCT,1.99,2.08,-0.0148,2.16,0.107,4.9,8.48,8.41,7.57,9.81
CCTCGGAGGACAACAGGAGGTCAGACCTGCCAGA,0.836,2.12,2.37,1.52,-0.492,1.96,0.605,0.0936,-0.634,-0.359
CCTACTGGGCCCCGAAAGGTCATTGATTCAGTGA,3.17,4.07,4.02,3.98,0.0468,3.93,1.14,2.68,0.29,1.58
CTCGAAAGGTCTTGCTCAGGTGAGTATACCAAAC,0.669,0.369,-0.371,0.506,-0.158,0.978,-0.115,0.563,-0.064,0.608
CGTCCAAGGTCAGAGAGGTCCGTGAATGCCGAGT,4.9,3.08,-0.0652,1.98,-0.373,3.88,1.83,2.4,-0.0552,1.08
ATATGTTGGTTAAGGGTCATTCAGGTTGGTTCGC,4.33,4.39,2.88,4.31,1.83,4.83,6.96,7.58,6.29,7.73
TCTATTAGTTGATTTGGGCAACCGAAACAGCGGA,0.267,0.602,0.223,0.863,1.2,0.657,-0.145,1.83,3.74,3.01
GCGACTGGGGCAAAGCAGGTTAACATAAGGTTGG,0.921,0.436,-0.346,0.261,-1.01,1.41,1.62,1.19,0.0162,0.614
CCTTACGGGTCACTGACATGTTATAGCATTTGGA,5.55,3.84,0.306,3.54,0.233,5.2,4.42,4.66,2.21,3.45
AGGACGAGGGCACGCTGAGTTGATAGCAGAGTAG,0.954,0.423,-0.584,0.138,-1.02,1.45,1.2,0.43,-0.0581,0.384
ATCGAAAGGACGACGAGGTGAGTATACACCGTTT,0.179,-0.132,-0.204,-0.324,-0.355,-0.0942,1.08,-0.0154,0.318,0.299
TCTAGTGGGTCACGGAGGTCACACACGACGGGTA,6.17,5.14,2.85,4.62,0.568,5.74,9.39,7.63,5.61,7.51
AGGATGAGGTTATACGTAGATCAGGGAAGAAAGT,2.42,1.94,0.445,2.03,0.715,2.62,1.16,1.11,0.501,0.724
AGAATGAGGTTATACGTCGATCAGGGAAGAAAGT,2.16,1.54,-0.164,1.29,0.0862,3.16,2.32,2.99,1.45,2.25

# From the supplement of paper PMC6555819
